Assay results reported in PubChem BioAssay (NCI).
About 83,000 compounds went through this panel and 20% of them were active in at least one assay; those are over-represented in the sample as a whole.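 Compound tested at a single concentration for 48 hours in 96-well plates; a percent growth value below 10 was scored as active.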 Calls of active or inactive are those of the source.

Assays:
Test in all cases: NCI-60 one-dose screen, 48 h (100 = growth as untreated, 0 = no growth, -100 = all killed)
K-562 leukemia = conditions: 10 µM unless noted
MALME-3M melanoma = conditions: 10 µM unless noted
MDA-MB-231 breast = conditions: 10 µM unless noted
RXF 393 renal = conditions: 10 µM unless noted
SF-268 CNS = conditions: 10 µM unless noted
SF-295 CNS = conditions: 10 µM unless noted
SF-539 CNS = conditions: 10 µM unless noted
UACC-257 melanoma = conditions: 10 µM unless noted
M14 melanoma = conditions: 10 µM unless noted
HCT-15 colon = conditions: 10 µM unless noted
HT29 colon = conditions: 10 µM unless noted
SNB-75 CNS = conditions: 10 µM unless noted
SNB-19 CNS = conditions: 10 µM unless noted
U251 CNS = conditions: 10 µM unless noted
PC-3 prostate = conditions: 10 µM unless noted
SK-MEL-5 melanoma = conditions: 10 µM unless noted
LOX IMVI melanoma = conditions: 10 µM unless noted
SK-MEL-28 melanoma = conditions: 10 µM
SK-MEL-2 melanoma = conditions: 10 µM unless noted
UACC-62 melanoma = conditions: 10 µM unless noted

Measured: growth

Clc1ccc(COc2ccc(Nc3ncnc4onc(-c5ccccc5)c34)cc2)cc1
inactive: K-562 leukemia 89.9% | MALME-3M melanoma 92.7% | MDA-MB-231 breast 76.5% | RXF 393 renal 95.5% | SF-268 CNS 89.2% | SF-295 CNS 93.7% | SF-539 CNS 97% | UACC-257 melanoma 85.6% | M14 melanoma 76% | HCT-15 colon 84.2% | HT29 colon 92.2% | SNB-75 CNS 67.8% | SNB-19 CNS 91.6% | U251 CNS 94% | PC-3 prostate 67% | SK-MEL-5 melanoma 83% | LOX IMVI melanoma 86.7% | SK-MEL-28 melanoma 92.1% | SK-MEL-2 melanoma 101%

COc1cc2cc3c(=O)n4c(cc5cc(OC)ncc54)c(=O)n3c2cn1
inactive: K-562 leukemia 102% | MALME-3M melanoma 93.1% | MDA-MB-231 breast 109% | RXF 393 renal 106% | SF-268 CNS 102% | SF-295 CNS 87.7% | SF-539 CNS 106% | UACC-257 melanoma 110% | M14 melanoma 105% | HCT-15 colon 106% | HT29 colon 111% | SNB-75 CNS 94.2% | SNB-19 CNS 105% | U251 CNS 104% | PC-3 prostate 97.2% | SK-MEL-5 melanoma 109% | UACC-62 melanoma 111% | SK-MEL-28 melanoma 106% | SK-MEL-2 melanoma 98%

COc1cccc(-c2nn(C)c3sc(C(=O)NCCN4CCN(c5ccccc5F)CC4)cc23)c1
inactive: MDA-MB-231 breast 30.8% | RXF 393 renal 41.3% | SF-268 CNS 76.9% | SF-539 CNS 56.4% | HCT-15 colon 29.3% | HT29 colon 17% | SNB-75 CNS 64.8% | SNB-19 CNS 92.4% | U251 CNS 59% | PC-3 prostate 38.3% | SK-MEL-2 melanoma 99.4%
active: K-562 leukemia -35.5% | MALME-3M melanoma -87% | SF-295 CNS -55.6% | UACC-257 melanoma -67.3% | M14 melanoma -90.1% | SK-MEL-5 melanoma -79.6% | UACC-62 melanoma -72.1% | SK-MEL-28 melanoma -75.2%

COc1cc(/C=C2\CCC/C(=C\c3cc(CN4CCOCC4)c(O)c(OC)c3)C2=O)cc(CN2CCOCC2)c1O
inactive: K-562 leukemia 15.3% | MALME-3M melanoma 46.3% | MDA-MB-231 breast 26.2% | SF-268 CNS 42.3% | SF-295 CNS 59.6% | SF-539 CNS 32% | UACC-257 melanoma 64.7% | M14 melanoma 36.7% | HCT-15 colon 21.9% | SNB-19 CNS 52.8% | U251 CNS 22% | PC-3 prostate 39.9% | SK-MEL-5 melanoma 52.3% | LOX IMVI melanoma 13.3% | SK-MEL-28 melanoma 58.7% | SK-MEL-2 melanoma 62.7%
active: RXF 393 renal 6.08% | HT29 colon 3.44% | SNB-75 CNS 4.53%

Cc1ccc2c(n1)C(=O)C(Oc1ccc(Br)cc1)=CC2=O
inactive: K-562 leukemia 77% | MALME-3M melanoma 115% | MDA-MB-231 breast 91.1% | RXF 393 renal 104% | SF-268 CNS 88.4% | SF-295 CNS 103% | SF-539 CNS 104% | UACC-257 melanoma 106% | M14 melanoma 94.9% | HCT-15 colon 84.7% | HT29 colon 97.6% | SNB-75 CNS 82.2% | SNB-19 CNS 96.6% | U251 CNS 94.5% | PC-3 prostate 95% | SK-MEL-5 melanoma 93.6% | LOX IMVI melanoma 84.2% | SK-MEL-28 melanoma 116% | SK-MEL-2 melanoma 91.7%

CC(=S)NC(=O)C(=O)/C=C1/NC(=O)C(=O)S1
inactive: K-562 leukemia 110% | MALME-3M melanoma 107% | MDA-MB-231 breast 103% | RXF 393 renal 110% | SF-268 CNS 100% | SF-295 CNS 101% | SF-539 CNS 102% | UACC-257 melanoma 108% | M14 melanoma 106% | HCT-15 colon 102% | HT29 colon 110% | SNB-75 CNS 95.5% | SNB-19 CNS 106% | U251 CNS 111% | PC-3 prostate 99.6% | SK-MEL-5 melanoma 104% | UACC-62 melanoma 99.9% | SK-MEL-28 melanoma 106% | SK-MEL-2 melanoma 103%

O=C(Nc1ccccc1O)c1ccc(-c2ccc(Cl)cc2Cl)o1
inactive: K-562 leukemia 47.1% | MALME-3M melanoma 71.4% | MDA-MB-231 breast 80.4% | RXF 393 renal 79.7% | SF-268 CNS 77.1% | SF-295 CNS 68.4% | SF-539 CNS 115% | UACC-257 melanoma 106% | M14 melanoma 90% | HCT-15 colon 95.9% | HT29 colon 53.9% | SNB-75 CNS 78.1% | SNB-19 CNS 89.2% | U251 CNS 81.1% | PC-3 prostate 71.7% | SK-MEL-5 melanoma 85.9% | UACC-62 melanoma 105% | SK-MEL-2 melanoma 96.3%

COc1cc(/C=C2\CN(C)C/C(=C\c3cc(CN4CCCCC4)c(O)c(OC)c3)C2=O)cc(CN2CCCCC2)c1O
inactive: K-562 leukemia 10.2% | MALME-3M melanoma 84.6% | RXF 393 renal 29.7% | SF-268 CNS 41% | SF-295 CNS 91.7% | SF-539 CNS 48.6% | UACC-257 melanoma 76.9% | M14 melanoma 70.3% | HCT-15 colon 18.6% | SNB-75 CNS 66.9% | SNB-19 CNS 70.9% | U251 CNS 15% | PC-3 prostate 32.7% | SK-MEL-5 melanoma 70.6% | UACC-62 melanoma 60.6% | SK-MEL-28 melanoma 93.5% | SK-MEL-2 melanoma 73.2%
active: MDA-MB-231 breast 7.14% | HT29 colon 3.56%

COc1ccc2occ(C3=C(c4c[nH]c5ccccc45)C(=O)NC3=O)c2c1
inactive: K-562 leukemia 21.6% | MALME-3M melanoma 46.7% | MDA-MB-231 breast 28% | RXF 393 renal 34.5% | SF-268 CNS 52% | SF-295 CNS 35.6% | SF-539 CNS 51.8% | UACC-257 melanoma 76.3% | M14 melanoma 27.3% | HCT-15 colon 24.1% | HT29 colon 17.2% | SNB-75 CNS 16.6% | SNB-19 CNS 51.1% | U251 CNS 43.6% | PC-3 prostate 62.7% | SK-MEL-5 melanoma 47.4% | LOX IMVI melanoma 44.9% | SK-MEL-28 melanoma 58.6% | SK-MEL-2 melanoma 43.7%

O=C(O)CCC(=O)c1ccc(C2CCCCCC2)cc1
inactive: K-562 leukemia 90.2% | MALME-3M melanoma 91.5% | MDA-MB-231 breast 109% | RXF 393 renal 115% | SF-268 CNS 97.5% | SF-295 CNS 97.4% | SF-539 CNS 97.1% | UACC-257 melanoma 94.6% | M14 melanoma 102% | HCT-15 colon 105% | HT29 colon 91.6% | SNB-75 CNS 96.5% | SNB-19 CNS 93.2% | U251 CNS 96% | PC-3 prostate 99.2% | SK-MEL-5 melanoma 105% | SK-MEL-28 melanoma 113% | SK-MEL-2 melanoma 105%

Cc1ccc2cccc(Oc3ccc(Nc4ncnc5onc(-c6ccccc6)c45)cc3)c2n1
inactive: K-562 leukemia 76.7% | MALME-3M melanoma 84.1% | MDA-MB-231 breast 72.2% | RXF 393 renal 82.8% | SF-268 CNS 91.4% | SF-295 CNS 88.1% | SF-539 CNS 79.8% | UACC-257 melanoma 89% | M14 melanoma 84% | HCT-15 colon 43.4% | HT29 colon 57.2% | SNB-75 CNS 78.1% | SNB-19 CNS 92.3% | U251 CNS 70% | PC-3 prostate 58.5% | SK-MEL-5 melanoma 46.3% | UACC-62 melanoma 63.8% | SK-MEL-28 melanoma 80.1% | SK-MEL-2 melanoma 94%

COc1cc(/C=C/C(=O)c2c(C)nc3ccccc3c2/C=C/c2ccccc2)cc(OC)c1OC
active: K-562 leukemia 6.02% | MDA-MB-231 breast -0.432% | RXF 393 renal -17.2% | SF-539 CNS 1.35% | M14 melanoma -6.24% | HCT-15 colon -6.23% | HT29 colon -1.3% | SNB-19 CNS 1.12% | U251 CNS -14.1% | SK-MEL-5 melanoma 8.08% | LOX IMVI melanoma -86.7% | SK-MEL-28 melanoma 1.27% | SK-MEL-2 melanoma -6.78%
inactive: MALME-3M melanoma 36.3% | SF-268 CNS 25.9% | SF-295 CNS 29.8% | UACC-257 melanoma 42.1% | SNB-75 CNS 14.2% | PC-3 prostate 20.5%

O=c1oc2ccc(-c3ccc(F)cc3F)cc2c(=O)n1-c1ccc(Cl)c(C(F)(F)F)c1
active: MALME-3M melanoma 3.35% | RXF 393 renal -3.32% | UACC-257 melanoma -9.78% | SNB-75 CNS 6.37% | U251 CNS 6.46% | PC-3 prostate 5.88% | SK-MEL-5 melanoma -69.6% | SK-MEL-2 melanoma -18.1%
inactive: K-562 leukemia 10.9% | MDA-MB-231 breast 56% | SF-268 CNS 14.5% | SF-295 CNS 17.4% | SF-539 CNS 29.4% | M14 melanoma 21.5% | HCT-15 colon 15.8% | HT29 colon 53.1% | SNB-19 CNS 33.9% | LOX IMVI melanoma 32.1% | SK-MEL-28 melanoma 20.3%

O=C(NC1CCCCC1)C(c1cccs1)N(CCc1ccccc1)C(=O)c1ccco1 (stereo not drawn)
inactive: K-562 leukemia 82.8% | MDA-MB-231 breast 98.5% | RXF 393 renal 97.3% | SF-268 CNS 92.6% | SF-295 CNS 84.7% | SF-539 CNS 90.9% | UACC-257 melanoma 98.6% | M14 melanoma 93.7% | HCT-15 colon 93.4% | HT29 colon 69.6% | SNB-75 CNS 91.2% | SNB-19 CNS 96.4% | U251 CNS 96.9% | PC-3 prostate 92.9% | SK-MEL-5 melanoma 97.5% | LOX IMVI melanoma 94.7% | SK-MEL-28 melanoma 105% | SK-MEL-2 melanoma 84%
active: MALME-3M melanoma -11.2%

COc1ccc(C(=O)Nc2ccc3nc(N4CCCCC4)cc(C)c3c2)cc1OC
inactive: MALME-3M melanoma 64.8% | MDA-MB-231 breast 48.3% | RXF 393 renal 92.3% | SF-268 CNS 89.5% | SF-295 CNS 48.6% | SF-539 CNS 82.2% | UACC-257 melanoma 102% | M14 melanoma 83.9% | HCT-15 colon 31.6% | HT29 colon 20.8% | SNB-75 CNS 102% | SNB-19 CNS 109% | U251 CNS 69.3% | PC-3 prostate 45.1% | SK-MEL-5 melanoma 88.1% | UACC-62 melanoma 98.5% | SK-MEL-28 melanoma 94.5% | SK-MEL-2 melanoma 119%
active: K-562 leukemia -18.6%
